Source: PubChem
Only some compounds are listed: those with a hit (about 2.9% of all), similar ones and a draw of the others.
Pf gametocyte: kills late stage P. falciparum gametocytes | inhibition, % at 10.9 µM | 150,000 compounds, 0.065% hits | P. falciparum stage V gametocytes, ATP luminescence, 24 h | AID 743093;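 active = inhibition above the mean plus 3 SD of compounds within the control limits, set per campaign, cut at about 38% in these data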;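 also: 0% = DMSO wells and 100% = medium only without gametocytes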
14-3-3 Bad PPI: disrupts binding of bovine 14-3-3 zeta to phospho-Bad peptide; 220,000 compounds, 0.71% hits; inhibition, % at 21.7 µM; P63103; AID 781; TR-FRET 14-3-3zeta/Dy647-pBad peptide displacement, 1 h;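 active = inhibition above about 70%, limit read from the data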;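 also: 0% = full 14-3-3 plus peptide FRET controls and 100% = background without 14-3-3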
Target sequence (P63103 whole entry, looked up): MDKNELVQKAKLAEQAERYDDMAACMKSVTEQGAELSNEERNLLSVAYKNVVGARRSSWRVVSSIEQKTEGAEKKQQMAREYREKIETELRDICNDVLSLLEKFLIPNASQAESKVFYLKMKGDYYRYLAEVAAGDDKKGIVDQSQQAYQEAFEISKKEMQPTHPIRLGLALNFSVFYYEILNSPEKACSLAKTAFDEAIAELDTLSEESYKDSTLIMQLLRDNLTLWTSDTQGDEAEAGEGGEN
Mcl1 Bid PPI: Mcl-1/Bid interaction inhibition; Q07820; TR-FRET Mcl-1/Bid-Dy647 peptide binding, 1536-well; inhibition, % at 21.7 µM; 220,000 compounds, 0.97% hits; AID 1021;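 active = compounds that cut the binding signal by more than half at the single screening dose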;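 also: His-tagged Mcl-1 with europium anti-His antibody binding Bid BH3 peptide; 0% = Mcl-1 plus peptide wells and 100% = peptide-only wells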
Mcl1-Noxa inh: disrupts binding of human Mcl-1 to Noxa peptide. Q07820. TR-FRET Mcl-1/Noxa peptide binding, 2 h. inhibition, % at 21.7 µM. 220,000 compounds, 1.5% hits. AID 1022;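 active = compounds that cut the protein-peptide binding signal by more than 50% relative to plate controls in a single-dose test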;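 also: His-tagged Mcl-1 with rhodamine Noxa BH3 peptide and terbium anti-His antibody; 0% = Mcl-1 plus Noxa peptide wells and 100% = peptide-only wells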
Hck Nef HTS: inhibitors of human Hck kinase activated by Nef. P08631. Recombinant Hck-YEEI plus Nef, Z-Lyte FRET kinase assay. 220,000 compounds, 0.68% hits. inhibition, % at 20 µM;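 active = Hck-Nef kinase inhibition above about 50%, limit read from the data; inactive = inhibition below that limit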;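 also: 0% = DMSO with Hck plus Nef and 100% = Hck alone without Nef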
Target sequence (P08631 whole entry, looked up): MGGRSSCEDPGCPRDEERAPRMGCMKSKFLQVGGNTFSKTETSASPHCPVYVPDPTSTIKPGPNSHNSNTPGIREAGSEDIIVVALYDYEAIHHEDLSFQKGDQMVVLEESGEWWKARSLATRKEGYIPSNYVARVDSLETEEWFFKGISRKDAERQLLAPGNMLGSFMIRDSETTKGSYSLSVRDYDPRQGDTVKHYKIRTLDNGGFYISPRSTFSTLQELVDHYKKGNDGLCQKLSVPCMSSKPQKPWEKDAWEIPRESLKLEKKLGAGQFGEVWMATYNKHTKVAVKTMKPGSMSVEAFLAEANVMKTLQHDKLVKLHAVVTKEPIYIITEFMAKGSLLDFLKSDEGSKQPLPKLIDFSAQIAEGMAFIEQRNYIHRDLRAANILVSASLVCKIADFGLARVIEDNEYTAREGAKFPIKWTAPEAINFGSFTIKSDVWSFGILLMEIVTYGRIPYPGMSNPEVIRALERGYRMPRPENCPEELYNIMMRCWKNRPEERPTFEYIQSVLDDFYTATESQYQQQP
Bim-Mcl-1: inhibitors of Bim-Mcl-1 interaction, human | Bead-based flow cytometry, Bim peptide-Mcl-1 binding | inhibition, % at 10 µM | 190,000 compounds, 0.1% hits; in the data active = inhibition above about 40%;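 also: 0% = no compound tracer wells and 100% = peptide blocker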
Active calls of the source: *; [ ] = remark or other dose.

How did COc1cc(/C=C(/C#N)c2nc3ccccc3[nH]2)ccc1Oc1ncccc1[N+](=O)[O-] do in these assays?
14-3-3 Bad PPI: -2.7; Mcl1 Bid PPI: -3.7; Mcl1-Noxa inh: 39.7; Hck Nef HTS: -0.3; Bim-Mcl-1: 0.0

Results for O=[N+]([O-])c1ccc(O)c(C=Nc2ccc3nc(-c4ccccc4)[nH]c3c2)c1 ?
Pf gametocyte: 4.5; 14-3-3 Bad PPI: 49.7; Mcl1 Bid PPI: 63.3*; Mcl1-Noxa inh: 62.4*; Hck Nef HTS: 31.6; Bim-Mcl-1: 0.0

How did CCOCCn1c(CN2CCN(CC)CC2)nc2c1c(=O)n(C)c(=O)n2C do in these assays?
14-3-3 Bad PPI: -9.7; Mcl1 Bid PPI: 8.9; Mcl1-Noxa inh: -1.8; Hck Nef HTS: -5.8; Bim-Mcl-1: -2.0

Results for Cc1[nH]c2ccccc2c1CN1CCc2ccccc2C1 ?
14-3-3 Bad PPI: 54.6; Mcl1 Bid PPI: 51.1*; Hck Nef HTS: 0.6; Bim-Mcl-1: 0.0

What do the screens show for `CCC(=O)NC(c1ccccc1OC)c1ccc2cccnc2c1O` (centres undefined)?
14-3-3 Bad PPI: -5.9; Mcl1 Bid PPI: -46.1; Mcl1-Noxa inh: -60.6; Hck Nef HTS: 5.6; Bim-Mcl-1: -2.0

What do the screens show for `COCCCNC(=O)c1ccc2c3c(onc13)-c1ccccc1C2=O`?
14-3-3 Bad PPI: -0.2; Mcl1 Bid PPI: -109.3; Mcl1-Noxa inh: 55.5*; Hck Nef HTS: 16.2

Results for O=C(Nc1ccc(Cl)c([N+](=O)[O-])c1)c1ccncc1 ?
14-3-3 Bad PPI: -4.4; Mcl1 Bid PPI: 2.4; Mcl1-Noxa inh: 4.0; Hck Nef HTS: 0.8; Bim-Mcl-1: -2.0

What do the screens show for `CC(C)NC(=O)c1cc(=O)n(C)c(=O)n1C`?
14-3-3 Bad PPI: 87.6*; Mcl1 Bid PPI: -11.8; Mcl1-Noxa inh: -18.4; Hck Nef HTS: 9.5; Bim-Mcl-1: -1.0

Results for CCCCC(=O)Nc1sc2c(c1-c1nc3ccccc3s1)CCN(C(C)=O)C2 ?
14-3-3 Bad PPI: -2.7; Mcl1 Bid PPI: 20.7; Mcl1-Noxa inh: 30.8; Hck Nef HTS: 66.0*; Bim-Mcl-1: 0.0

What do the screens show for `CC(=O)Nc1cc(NC(C)=O)cc(-c2nc3ccccc3[nH]2)c1`?
Pf gametocyte: -7.4; 14-3-3 Bad PPI: -9.7; Mcl1 Bid PPI: 1.1; Mcl1-Noxa inh: 17.0; Hck Nef HTS: 19.8; Bim-Mcl-1: -1.0

What do the screens show for `COc1cc(/C=N/Nc2ccc(C(F)(F)F)cn2)cc(OC)c1O`?
14-3-3 Bad PPI: -6.5; Mcl1 Bid PPI: -19.0; Mcl1-Noxa inh: 56.8*; Hck Nef HTS: 32.1; Bim-Mcl-1: 0.0

What do the screens show for `CC(=O)N1c2ccccc2C2(O)N=C(C)SC12` (centres undefined)?
14-3-3 Bad PPI: -35.3; Mcl1 Bid PPI: -23.8; Mcl1-Noxa inh: 54.9*; Hck Nef HTS: -0.7; Bim-Mcl-1: -6.0

Results for Nc1nc(SCC(=O)Nc2ccccc2)nc2nc3c(cc12)CCCC3 ?
Pf gametocyte: 14.1; 14-3-3 Bad PPI: 20.2; Mcl1 Bid PPI: -2.7; Mcl1-Noxa inh: 20.6; Hck Nef HTS: 4.3; Bim-Mcl-1: 1.0

What do the screens show for `CC(C)C(=O)Nc1nnc(SCC(=O)NCc2ccco2)s1`?
Pf gametocyte: -1.2; 14-3-3 Bad PPI: 10.1; Mcl1 Bid PPI: -24.6; Mcl1-Noxa inh: 10.3; Hck Nef HTS: 0.0; Bim-Mcl-1: -2.0

Results for c1cc2ccc3ccc(CN4CCOCC4)c4ccc(c1)c2c34 ?
14-3-3 Bad PPI: 84.8*[fluorescence artefact?]; Mcl1 Bid PPI: 10.4; Mcl1-Noxa inh: 29.0; Hck Nef HTS: 0.2; Bim-Mcl-1: -2.0

How did Cc1cc(C)n(-c2ccc(Cl)c(Cl)c2)n1 do in these assays?
Pf gametocyte: -18.7; 14-3-3 Bad PPI: -11.3; Mcl1 Bid PPI: -23.0; Mcl1-Noxa inh: 13.2; Hck Nef HTS: 16.4; Bim-Mcl-1: 0.0

How did CCP(=O)(CC)c1cccc(N)c1 do in these assays?
Pf gametocyte: 17.2; 14-3-3 Bad PPI: -7.5; Mcl1 Bid PPI: -14.8; Hck Nef HTS: 0.5; Bim-Mcl-1: 0.0

What do the screens show for `CCn1c2ccccc2c2cc(NC(=O)c3coc(=O)c(Br)c3)ccc21`?
Pf gametocyte: -8.7; 14-3-3 Bad PPI: 49.7; Mcl1 Bid PPI: 38.1; Mcl1-Noxa inh: 69.3*; Hck Nef HTS: 5.6

What do the screens show for `CC(C)(C)C(=O)NNc1nc(-c2ccccc2)c2cc(Br)ccc2n1`?
Pf gametocyte: 2.0; 14-3-3 Bad PPI: 8.5; Mcl1 Bid PPI: 97.1*; Mcl1-Noxa inh: -3.7; Hck Nef HTS: 1.8; Bim-Mcl-1: -3.0

What do the screens show for `CCCCCCCN1C/C=C\C(c2ccc(OC)cc2)N(Cc2ccc(F)cc2)C(=O)[C@H]1Cc1ccccc1` (some centres undefined)?
14-3-3 Bad PPI: -6.4; Mcl1 Bid PPI: -53.0; Mcl1-Noxa inh: -18.9; Hck Nef HTS: 29.6

Results for COc1cccc(OC)c1OCCCCCc1c(C)n[nH]c1C ?
Pf gametocyte: 5.3; 14-3-3 Bad PPI: 80.8*; Mcl1 Bid PPI: 29.4; Mcl1-Noxa inh: 21.8; Hck Nef HTS: 2.7; Bim-Mcl-1: 0.0

What do the screens show for `N#C/C(=C\c1cccnc1)c1nc2c(s1)CCCC2`?
Pf gametocyte: -4.5; 14-3-3 Bad PPI: -10.3; Mcl1 Bid PPI: 3.0; Mcl1-Noxa inh: -12.0; Hck Nef HTS: 30.3; Bim-Mcl-1: 0.0

Results for Cc1cccc(N2CCN(C(=S)c3ccccc3)CC2)c1 ?
14-3-3 Bad PPI: -2.9; Mcl1 Bid PPI: 10.2; Mcl1-Noxa inh: -4.7; Hck Nef HTS: -9.0; Bim-Mcl-1: -1.0

Results for COc1ccc(N(CC(=O)Nc2ccc3c(c2)OCCO3)S(C)(=O)=O)c(OC)c1 ?
14-3-3 Bad PPI: 13.0; Mcl1 Bid PPI: -9.0; Mcl1-Noxa inh: -0.9; Hck Nef HTS: -9.6; Bim-Mcl-1: 1.0

Results for O=C(NC1=C(NC2CCS(=O)(=O)C2)C(=O)c2ccccc2C1=O)c1ccccc1 (centres undefined) ?
Pf gametocyte: -15.4; 14-3-3 Bad PPI: -7.7; Mcl1 Bid PPI: -50.1; Mcl1-Noxa inh: 70.3*; Hck Nef HTS: 18.0; Bim-Mcl-1: 9.0

What do the screens show for `CC(C)n1c(=S)[nH]c2c1c(=O)[nH]c(=O)n2C`?
Pf gametocyte: -1.1; 14-3-3 Bad PPI: -0.1; Mcl1 Bid PPI: -39.4; Mcl1-Noxa inh: 54.4*; Hck Nef HTS: -2.8; Bim-Mcl-1: -3.0

Results for CCOC(=O)c1c(C)oc2cc(Cl)c(O)c(CN(C)C)c12 ?
Pf gametocyte: 33.0; 14-3-3 Bad PPI: -10.4; Mcl1 Bid PPI: -36.5; Mcl1-Noxa inh: -0.6; Hck Nef HTS: 10.3

Results for O=c1nc2s/c(=C\c3ccco3)c(=O)n2nc1Cc1ccc(F)cc1 ?
Pf gametocyte: 1.4; 14-3-3 Bad PPI: -5.1; Mcl1 Bid PPI: -31.3; Mcl1-Noxa inh: 64.6*; Hck Nef HTS: 11.8; Bim-Mcl-1: -2.0
